Assay results from PubChem BioAssay (NCI).
The panel holds about 83,000 compounds, 20% with a hit somewhere; the sample as a whole holds those more often.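 Single-dose data. Exposure time 48 hours. Values below 10 considered active.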 Values without a mark were called inactive. Active and inactive are the calls of the source.

Tests used:
Assay in all cases: NCI-60 one-dose screen, 48 h (100 = growth as untreated, 0 = no growth, -100 = all killed)
NCI-H226 lung = settings: 10 µM
NCI-H322M lung = settings: 10 µM
HOP-62 NSCLC = settings: 10 µM
NCI-H522 lung = settings: 10 µM
A549/ATCC NSCLC = settings: 10 µM
COLO 205 colon = settings: 10 µM
DU-145 prostate = settings: 10 µM
K-562 leukemia = settings: 10 µM
SF-539 CNS = settings: 10 µM
M14 melanoma = settings: 10 µM
HCT-15 colon = settings: 10 µM
HT29 colon = settings: 10 µM
SNB-75 CNS = settings: 10 µM
U251 CNS = settings: 10 µM
PC-3 prostate = settings: 10 µM
LOX IMVI melanoma = settings: 10 µM
MOLT-4 leukemia = settings: 10 µM
RPMI-8226 leukemia = settings: 10 µM
SK-OV-3 ovarian = settings: 10 µM
MDA-MB-468 breast = settings: 10 µM unless noted

| Compound | growth (NCI-H226 lung) | growth (NCI-H322M lung) | growth (HOP-62 NSCLC) | growth (NCI-H522 lung) | growth (A549/ATCC NSCLC) | growth (COLO 205 colon) | growth (DU-145 prostate) | growth (K-562 leukemia) | growth (SF-539 CNS) | growth (M14 melanoma) | growth (HCT-15 colon) | growth (HT29 colon) | growth (SNB-75 CNS) | growth (U251 CNS) | growth (PC-3 prostate) | growth (LOX IMVI melanoma) | growth (MOLT-4 leukemia) | growth (RPMI-8226 leukemia) | growth (SK-OV-3 ovarian) | growth (MDA-MB-468 breast) |
| --- | --- | --- | --- | --- | --- | --- | --- | --- | --- | --- | --- | --- | --- | --- | --- | --- | --- | --- | --- | --- |
| O=C1S/C(=C\c2ccc([N+](=O)[O-])cc2)C(=O)N1CCN1CCCCC1 | 105% | 107% | 112% | 99.7% | 110% | 113% | 119% | 98.1% | 112% | 98.6% | 92.6% | 121% | 104% | 102% | 94.3% | 98.6% | 101% | 106% | 102% | 99.5% |
| Fc1ccc(/C=C/c2nc3ccccc3n3c(-c4ccc(Cl)cc4)nnc23)cc1 | 77.4% | 89.6% | 107% | -81.7% (active) | 82% | 67.8% | 68% | 10% | 85.5% | 63.8% | 24% | 59.5% | 86.8% | 73% | 72.5% | -89.2% (active) | 2.97% (active) | 53.5% | 104% | -2.32% (active) |
| COc1ccc(C2OC[C@@]3(C)C4CC[C@]5(C)C(CC=C6C7CC(C)(C)CC[C@]7(C(=O)O)CC[C@]65C)[C@@]4(C)C[C@@H](O)[C@@H]3O2)cc1 (stereo partly specified) | 84.5% | 83.5% | 95.5% | 57.1% | 39% | 78.8% | 76.3% | 44% | 95.7% | 96.8% | 56% | 70.8% | 97% | 50.7% | 49.2% | 70.8% | 47.2% | 40.3% | 132% | 75.9% |
| O=C(Nc1ccc(OCc2ccc(Cl)cc2)cc1)Nc1ccc(Cl)c(C(F)(F)F)c1 | 6.46% (active) | 25.9% | 19.5% | -16.7% (active) | 16.2% | -80.6% (active) | 26.6% | 7.62% (active) | 7.92% (active) | 12.5% | 9.07% (active) | 8.31% (active) | 28% | 6.47% (active) | -7.44% (active) | -72.5% (active) | 9.92% (active) | -9.46% (active) | -18.9% (active) | -15.2% (active) |
| Nc1nnc(-c2c[nH]c3ncc(Br)cc23)c(-c2c[nH]c3ccc(Br)cc23)n1 | 35.8% | 63% | 44.5% | 21.9% | 48.7% | 0.336% (active) | 32.5% | 15.2% | 19.9% | 34.5% | 31.7% | 30.9% | 43.4% | 38.3% | 26.6% | 37.6% | 5.25% (active) | 10.9% | 66.6% | 8.52% (active) |
| Cn1cc(-c2cc(N)n3nc(-c4cn(C)c5ccccc45)cc3n2)c2cc(F)ccc21 | -39.8% (active) | -19.1% (active) | -64.6% (active) | -66.3% (active) | -23.5% (active) | -82.3% (active) | -2.27% (active) | 0.146% (active) | -81.6% (active) | -83.6% (active) | -80.2% (active) | -72.2% (active) | -67% (active) | -77% (active) | -28% (active) | -86.2% (active) | -14.4% (active) | -13.3% (active) | -77.7% (active) | -36.3% (active) |
| Cn1cc(-c2nnc(N)nc2-c2c[nH]c3ccc(F)cc23)c2cc(Br)cnc21 | 89.3% | 79.1% | 56.8% | 23.8% | 66.2% | 72.6% | 89.4% | 42.8% | 64.5% | 77.4% | 59.8% | 71.6% | 59.1% | 57.1% | 56.8% | 47% | 4.34% (active) | 59.1% | 98.8% | 13.8% |
| Cc1ccc(-c2nc(C#N)c(S(=O)(=O)N3CCN(S(C)(=O)=O)CC3)o2)cc1 | 85.6% | 98.8% | 95.6% | -86.6% (active) | 92.9% | -69.3% (active) | 68.7% | 6.88% (active) | 40.3% | 22.6% | -74.5% (active) | -6.5% (active) | 107% | 78.7% | 68.3% | -88.6% (active) | 0.383% (active) | 4.64% (active) | 105% | -68.5% (active) |
| COc1ccc(NCc2cn(-c3ccc(C(=O)O)cc3)nc2-c2ccc(F)cc2)cc1C(F)(F)F | 66.3% | 62% | 66.3% | 40.2% | 35.8% | 71.2% | 69.3% | 41.3% | 53.9% | 51.5% | 43.7% | 51% | 79.1% | 29.5% | 36.3% | 43.8% | 40.7% | 37.6% | 112% | 65.1% |
| COc1cc(C2CC(c3ccc(Oc4ccc(Cl)cc4)cc3)=NN2c2nc(-c3ccc(Cl)cc3)c(C#N)c(N3CCOCC3)n2)cc(OC)c1OC (stereo unspecified) | 90.4% | 98% | 98.9% | 92.4% | 97.9% | 101% | 106% | 97.5% | 95.7% | 99% | 95.7% | 106% | 78.3% | 102% | 92% | 80.6% | 105% | 104% | 102% | 107% |
| Cn1cc(/C=C(/SS/C(=C/c2cn(C)c3cccc(C(=O)O)c23)C(=O)O)C(=O)O)c2c(C(=O)O)cccc21 | 97.7% | 102% | 103% | 92.6% | 99.6% | 112% | 104% | 87.4% | 98.5% | 115% | 99.4% | 107% | 88.8% | 99.6% | 97.2% | 48.9% | 111% | 105% | 114% | 103% |
| CCOc1ccc(/C=N/NC(=O)Cn2nc(Cc3ccc(OC)cc3)c3onc(C)c3c2=O)cc1 | 6.7% (active) | 62.1% | 7.48% (active) | 46.6% | 0.727% (active) | 50.4% | 14.4% | 44.7% | -32.6% (active) | 39% | 49.9% | 16.6% | -39.9% (active) | 4.53% (active) | 18.3% | 4.69% (active) | 58.3% | 67.9% | -26.6% (active) | 40.4% |
| COc1ccc2c(N)ncc(C#Cc3cc(C(=O)Nc4ccc(CN5CCN(C)CC5)c(C(F)(F)F)c4)cnc3C)c2c1 | – | – | – | – | – | – | – | – | – | – | – | – | – | – | – | – | – | – | – | 46.7% |
| O=C1NC2C=CC=CC2/C1=C1/SC(=S)N(C2CC(=O)N(c3ccc(Br)cc3)C2=O)C1=O (stereo unspecified) | 91.3% | 101% | 99.2% | 68.7% | 99% | 104% | 97.5% | 55.1% | 93.6% | 103% | 59.3% | 98.1% | 101% | 91.4% | 76.6% | 33.8% | 70.5% | 50% | 99.1% | 84.2% |
| O=C(c1ccc(Cl)cc1)C(c1c[nH]c2ccccc12)c1c[nH]c2ccccc12 | -50.8% (active) | 38.1% | 16% | -82.6% (active) | 4.91% (active) | -87.9% (active) | -91.7% (active) | 0.546% (active) | -94.2% (active) | -71% (active) | -63.9% (active) | -71.1% (active) | 31.9% | -89.1% (active) | -33.2% (active) | -85.1% (active) | -1.68% (active) | -27.9% (active) | 57.2% | -71.1% (active) |
| Cn1cc(-c2cc3nc(-c4c[nH]c5ccccc45)cc(N)n3n2)c2cc(Cl)ccc21 | -30.4% (active) | -98.8% (active) | -86.4% (active) | -72.1% (active) | -84.6% (active) | -89.9% (active) | -92.6% (active) | 0.698% (active) | -92.5% (active) | -89.3% (active) | -84% (active) | -69.3% (active) | -65.9% (active) | -91.8% (active) | -85.3% (active) | -91.6% (active) | -48.8% (active) | -25.5% (active) | -94.7% (active) | -85.9% (active) |
